Inconclusive results are not listed. Active and inactive are the calls of the source. Calls follow the shape of the dose curve; as a rule, active = well fitted cell-killing curve with a large enough effect in the repeat runs; inconclusive = weak or mixed curves, or effect the other way; inactive = flat fitted curve, though single readings scatter.
Assay: cAMP Responsive Elements (CRE) small molecule agonists, cell-based qHTS assay: qHTS cell viability counter screen (AID 2060914); also: nearly all actives have a fitted effect of over 50% in size
Details: CRE-bla HEK293T viability, CellTiter-Glo luminescence, 5 h; series mostly up to 92.4 µM; activity change, negative = cytotoxicity: at the top concentration
In short: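 Cells are seeded and incubated 18 h, treated with compounds in DMSO for 3 h, read for the bla reporter, then given CellTiter-Glo; luminescence is measured after 30 min at room temperature.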
% is scaled to controls: 0 for no effect and ±100 for the full control effect.

| Structure (SMILES) | Potency | activity change, negative = cytotoxicity |
| --- | --- | --- |
| CCc1cccc2c3c([nH]c12)C(CC)(CC(=O)O)OCC3 (configuration not stated) | inactive | – |
| Nc1cc(Cl)c(N)c(Cl)c1 | inactive | – |
| C1=Cc2ccccc2C1 | – | -1.49% (inactive) |
| O=C(Cl)c1ccc(Cl)cc1Cl | – | -8.93% (inactive) |
| C=CC(=O)OCCC(=O)O | inactive | – |
| OC[C@H]1O[C@@H]2O[C@H]3[C@H](O)[C@@H](O)[C@@H](O[C@H]4[C@H](O)[C@@H](O)[C@@H](O[C@H]5[C@H](O)[C@@H](O)[C@@H](O[C@H]6[C@H](O)[C@@H](O)[C@@H](O[C@H]7[C@H](O)[C@@H](O)[C@@H](O[C@H]8[C@H](O)[C@@H](O)[C@@H](O[C@H]9[C@H](O)[C@@H](O)[C@@H](O[C@H]1[C@H](O)[C@H]2O)O[C@@H]9CO)O[C@@H]8CO)O[C@@H]7CO)O[C@@H]6CO)O[C@@H]5CO)O[C@@H]4CO)O[C@@H]3CO | – | -0.524% [at 42.5 µM] (inactive) |
| CC(C)SCc1ccco1 | – | -3.12% [at 42.5 µM] (inactive) |
| CCCCCCCCCCC1CO1 (configuration not stated) | – | 4.56% (inactive) |
| Oc1cc(Cl)cc(Cl)c1Cl | – | 15.1% (inactive) |
| CCCN(CCC)S(=O)(=O)c1ccc(C(=O)O)cc1 | inactive | – |
| C=CCc1ccccc1OCC(O)CNC(C)C (configuration not stated) | – | -4.68% [at 42.5 µM] (inactive) |
| CC(CCC(=O)O)C(=O)O (configuration not stated) | – | -1.5% (inactive) |
| COc1ccc(C2C(=O)c3ccccc3C2=O)cc1 | – | -0.746% [at 42.5 µM] (inactive) |
| CC(C)c1ccc(C(=O)N=C(N)N)cc1S(C)(=O)=O | – | 2.44% [at 42.5 µM] (inactive) |
| C[C@]12C=CC(=O)C=C1CC[C@H]1[C@@H]3C[C@@H](O)[C@](O)(C(=O)CO)[C@@]3(C)C[C@H](O)[C@@]12F | inactive | – |
| C1CCC2=NCCCN2CC1 | – | 20.7% (inactive) |
| OCCN1CCOCC1 | – | 27.8% (inactive) |

— PubChem BioAssay (Tox21)
